Compound activity deposited in PubChem BioAssay by Fisher Drug Discovery Resource Center.
mcGAS lum – mouse cGAS inhibition by luminescence; Q8C6L5; recombinant cGAS, Kinase-Glo ATP depletion luminescence; inhibition, % at 12.5 µM; 160,000 tested, 0.15% active; AID 1259399
Target sequence (Q8C6L5 whole entry, looked up): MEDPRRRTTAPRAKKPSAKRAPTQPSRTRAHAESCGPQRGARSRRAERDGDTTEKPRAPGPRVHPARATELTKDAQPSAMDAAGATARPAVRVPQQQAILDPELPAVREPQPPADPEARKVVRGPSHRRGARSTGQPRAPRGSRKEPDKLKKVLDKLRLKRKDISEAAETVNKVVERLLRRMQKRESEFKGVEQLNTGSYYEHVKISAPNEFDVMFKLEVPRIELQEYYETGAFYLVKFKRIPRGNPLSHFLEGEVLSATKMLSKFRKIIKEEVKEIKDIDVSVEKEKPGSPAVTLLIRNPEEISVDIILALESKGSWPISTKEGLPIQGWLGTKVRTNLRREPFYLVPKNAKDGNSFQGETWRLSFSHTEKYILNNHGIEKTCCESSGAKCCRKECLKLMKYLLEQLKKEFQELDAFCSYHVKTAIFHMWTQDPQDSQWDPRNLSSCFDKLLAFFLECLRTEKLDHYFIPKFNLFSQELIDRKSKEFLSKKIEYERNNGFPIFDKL
NPYLR7 agonist – activates Aedes aegypti NPYLR7 receptor; HEK293T NPYLR7/Galpha15, GCaMP6s calcium fluorescence; 270,000 tested, 0.15% active; activation, % at 10 µM; AID 1259423; in the data active means activation above about 40%
hcGAS lum – human cGAS inhibition | Q8N884 | recombinant h-cGAS, ATP depletion, Kinase-Glo luminescence | inhibition, % at 12.5 µM | 290,000 tested, 0.081% active | AID 1259398
Hits are given with their value; 0 = inactive; - = no result shown; ! = not confirmed by another sample. Most compounds without a hit are left out; they make up all but 0.28% or so of the library. Unless noted, no stated cut-off is given here; in the data, active means inhibition above about 40%; inactive means the rest.

SMILES	mcGAS lum	NPYLR7 agonist	hcGAS lum
COc1cc2oc(=O)c3c4c(cc5ccc(c1CCN(C)C)c2c53)OCO4	52	0	44
CC(=O)C1=C(C)Nc2ncnn2C1c1ccco1 (configuration not stated)	-	0	0
Cc1c(Cl)cccc1NC(=O)C(C#N)C(=O)COc1ccc(F)cc1 (configuration not stated)	0	0	0
COc1ccc(CCNC(=O)c2c(C)noc2-c2ccccc2Cl)cn1	0	0	0
O=C(Oc1cc(OC(=O)c2ccccc2)c2c(c1)O[C@H](c1ccc(OC(=O)c3ccccc3)c(OC(=O)c3ccccc3)c1)[C@@H](OC(=O)c1ccccc1)C2)c1ccccc1	-	0	0
COc1ccc(CCNC(=O)c2c(C)noc2-c2cccs2)cn1	68	0	0
O=C1SC(Nc2ccc(Br)cc2)C(=O)N1CCN1C(=O)c2ccccc2C1=O (configuration not stated)	0	0	0
COc1ccccc1C(=O)N1CCc2c(sc3[nH]c(=O)n(C(C)C)c(=O)c23)C1	0	0	0
CC(C)c1nc(NC(=O)c2[nH]ncc2Br)n(C)n1	-	85	49
CN(C)C(=O)CN1CCN(C(=O)CN2CCN(C(c3ccccc3)c3ccccc3)CC2)CC1	0	0	0
O=C1SC(Nc2ccc(Br)cc2)C(=O)N1c1ccccc1 (configuration not stated)	0	85	0
CCCCC1=NN2C(=N)/C(=C/c3ccc(Br)cc3)C(=O)N=C2S1	-	0	0
COc1cc(C=C(C#N)S(=O)(=O)c2ccc(Cl)cc2)cc(Cl)c1O	-	118	0
COc1cc2c(C#N)c(N(CCO)CCO)nc(N)c2c(N)n1	0	0	56
O=C(C1=C(O)c2ccccc2S(=O)(=O)N1)c1ccc(Cl)s1	-	0	41
Cc1cccc(Oc2nc3ccccn3c(=O)c2/C=C(\C#N)c2nc3ccccc3s2)c1	0	89	0
CCN(Cc1cc(C)c(OCc2cccc(C)c2)c(C)c1)C(=O)CC1CCS(=O)(=O)C1 (configuration not stated)	-	0	0
CCN1CCN(c2nc(-c3ccc(OC)cc3)nc3cc(Cl)ccc23)CC1	0	0	0
Cc1csc(N2C(=N)SC(c3ccccc3)C2=O)n1 (configuration not stated)	0	0	0
Cn1c(C(C#N)=Cc2ccc([N+](=O)[O-])s2)nc2ccccc21	-	0	0
COc1cc2c(C(=O)O)c(C)n(-c3cccc(C)c3)c2c2ccccc12	0	0	0
O=C(OCC1(O)C(Cl)C=CC(OC(=O)c2ccccc2)C1O)c1ccccc1 (configuration not stated)	48	0	0
O=c1c(O)cc([C@H]2Oc3cc(O)cc(O)c3C[C@H]2O)cc2c([C@H]3Oc4cc(O)cc(O)c4C[C@H]3O)cc(O)c(O)c12	-	0	0
CCOC(=O)N1CCC(NC(=O)c2sc3nc4c(c(C(F)(F)F)c3c2N)CC(C)CC4)CC1 (configuration not stated)	0	62	0
Cc1ccc(/C=C2/Oc3cc(O)ccc3C2=O)s1	0	165	0
SMILES	mcGAS lum	NPYLR7 agonist	hcGAS lum
CCOc1cc2c(C#N)c(N(CC(C)C)CC(C)C)nc(N)c2c(N)n1	-	0	0
Nc1ccccc1-c1nc(-c2ccccc2)nc2ccccc12	0	0	0
O=C(O)c1ccc(Cl)s1	-	0	0
CCOC(=O)Cc1cnc(C)[nH]c1=O	0	0	0
O=C1c2ccccc2C2(O)NC(=S)NC12O (configuration not stated)	-	0	0
COC(=O)/C(C#N)=C/c1c(Oc2ccc(C)cc2)nc2ccccn2c1=O	0	0	0
CC(Oc1ccccc1)C(=O)Nc1ccc(N2CCOCC2)cc1 (configuration not stated)	-	0	0
O=C(NCCc1csc2nc(-c3cccs3)nn12)c1cc(Br)ccc1Cl	0	0	0
OCc1ccc2ccccc2n1	-	0	0
O=C(O[C@@H]1Cc2c(O)cc(O)cc2O[C@@H]1c1cc(O)c(O)c(O)c1-c1c([C@H]2Oc3cc(O)cc(O)c3C[C@H]2O)cc(O)c(O)c1O)c1cc(O)c(O)c(O)c1	0	0	54
COc1cc(CNCCN(C)C)cc2c1OCO2	0	0	0
CC(=O)Oc1cccc2c1C(=O)c1c(OC(C)=O)cc(C(=O)O)cc1C2=O	0	0	57
COc1nc(C)cc(C)c1CNC(=O)CCc1scnc1C	0	0	0
O=C1/C(=C/c2ccc3ccccc3n2)Oc2cc(O)ccc21	-	0	0
O=C(Nc1ccccc1F)c1ccc2c(c1)S(=O)(=O)Nc1ncnn1-2	0	0	0
CC(C)(C)NN=Cc1cc(Br)c(O)c(Br)c1	75	0	0
CC(C)c1nnc(CN(Cc2ccc(C(F)(F)F)cc2)C2CC2)o1	0	0	0
O=C(Cc1cccs1)Nc1nnc(SCc2ccccc2C(F)(F)F)s1	0	0	0
CCOc1ccc(/C=C2N=C(/C=C/c3ccc(C)cc3)OC\2=O)cc1	-	0	0
CC(C)NC(=O)CCN(CC1CCCO1)C(=O)c1cc(-c2cccc(Cl)c2)on1 (configuration not stated)	0	-	0
FC(F)(F)c1ccc(-c2nc3ccc(Cl)cn3c2NCc2ccccc2)cc1	0	47	0
COc1ccccc1Oc1nc2ccccn2c(=O)c1/C=C(\C#N)c1nc2ccccc2s1	0	65	0
Cc1ccc(-n2nnc3c(N4CCN(C(=O)c5ccccc5SC(F)F)CC4)ncnc32)cc1	0	0	0
COc1ccc(Oc2nc3c(C)cccn3c(=O)c2/C=C(\C#N)c2nc3ccccc3s2)cc1	0	0	0
CC(C)NC[C@H](O)c1ccc(O)c(O)c1	0	85!	0
SMILES	mcGAS lum	NPYLR7 agonist	hcGAS lum
O=C1CCCCCN1CCCNC(=O)N1CCC(Cc2ccccc2)CC1	-	0	0
C[C@H]1CC2C3CCC4=CC(=O)C=C[C@]4(C)[C@@]3(F)[C@@H](O)C[C@]2(C)[C@@]1(O)C(=O)COP(=O)(O)O (some centres not stated)	-	-	0
CC(C)(C)OC(=O)N1CCC(NCc2ccccc2-c2ccccc2)C1 (configuration not stated)	-	0	0
Cn1cc(S(=O)(=O)Nc2ccc(F)cn2)nc1Cl	-	0	0
Cn1c(C2CCS(=O)(=O)C2)nn(CN2CCCc3cc(F)c(F)cc32)c1=S (configuration not stated)	-	0	0
Nc1c(S(=O)(=O)O)cc(Nc2ccc(Nc3nc(Cl)nc(Nc4ccc(S(=O)(=O)O)cc4)n3)c(S(=O)(=O)O)c2)c2c1C(=O)c1ccccc1C2=O	67	0	0
COc1cc(CSc2nnc(NC(=O)C3CCC3)s2)cc(OC)c1	83	0	0
COCCN=Cc1cc(Br)cc(Br)c1O	0	0	68
O=C(NCC1(N2CCOCC2)CCCC1)c1coc(Cn2cnc3ccccc32)n1	-	0	0
Cn1nnnc1SCc1cc2c(cc1Br)OCO2	0	0	66
CNC(=O)CSc1nc2c(-c3ccccc3)c(C)nn2c(=O)[nH]1	0	0	55
CCOC(=O)c1c(C)oc2nc(CN(C)Cc3ccc(Cl)s3)[nH]c(=O)c12	-	0	0
CCOC(=O)c1nn(-c2ccccc2)c(=O)cc1NC(=O)c1ccc(C(C)(C)C)cc1	0	-	0
Cc1cc(C)c(CN2CCN(Cc3ccsc3)C(CCO)C2)c(-n2cccn2)c1 (configuration not stated)	0	0	0
CC(=O)Oc1ccc2c(c1OC(C)=O)C(=O)c1ccccc1C2=O	0	0	0
